# Most compounds without a hit are left out; they make up all but 6.9% or so of the library.
# BAZ2B inh = qHTS Assay for Inhibitors of BAZ2B. AID 504333, 2011. actives 4.4% (n = 360,000). Bromodomain adjacent to zinc finger domain protein 2B (Homo sapiens), Q9UIF8. AlphaScreen BAZ2B-H3K14Ac peptide displacement. Potency, µM (titrated, usually from 114 µM), for inactives: at the highest dose activity change, negative = inhibition, most hits filed as inhibitors; further: on the % scale 0 is the no-effect control and ±100 the full control effect; nearly all actives have a fitted effect of over 60% in size
#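 AlphaScreen displacement of biotin-H3(5-23)K14Ac peptide (50 nM final) from BAZ2B (50 nM final) in PBS pH 7.4, 0.01% Tween-20; complex preformed 30 min RT, then compounds (top 110 uM) 30 min RT, beads 20 min dark.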
# VDR inhibitor = Inhibitors of the vitamin D receptor (VDR): qHTS; Vitamin D3 receptor (Homo sapiens), P11473; VDR-SRC2-3 peptide fluorescence polarization, 2 h; Potency, µM, for inactives: max response, negative = inhibition, hits mostly inhibitors; actives 0.93% (n = 400,000); further: on the % scale 0 is the no-effect control and ±100 the full control effect
# Target sequence (P11473 whole entry, looked up): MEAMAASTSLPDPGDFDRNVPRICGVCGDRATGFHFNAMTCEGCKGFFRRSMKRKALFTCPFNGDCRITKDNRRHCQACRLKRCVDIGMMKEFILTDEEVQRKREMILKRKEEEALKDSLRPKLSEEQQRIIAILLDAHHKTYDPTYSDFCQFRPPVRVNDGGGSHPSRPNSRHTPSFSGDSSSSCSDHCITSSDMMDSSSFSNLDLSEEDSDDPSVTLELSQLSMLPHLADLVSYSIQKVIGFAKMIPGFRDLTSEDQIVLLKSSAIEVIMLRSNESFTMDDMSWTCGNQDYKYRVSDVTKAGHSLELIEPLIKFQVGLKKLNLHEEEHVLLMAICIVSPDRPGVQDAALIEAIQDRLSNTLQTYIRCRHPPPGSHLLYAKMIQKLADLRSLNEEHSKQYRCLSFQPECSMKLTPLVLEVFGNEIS
#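 Signal is fluorescence polarization, reporting how far test compounds block the interaction of VDR with the SRC2-3 coregulator peptide after a 2 h room-temperature incubation.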
# JMJD2A Tudor = qHTS Assay for Inhibitors of JMJD2A-Tudor Domain; Lysine-specific demethylase 4A (Homo sapiens), O75164; AlphaScreen JMJD2A-Tudor / H3K4me3 peptide binding; actives 4.4% (n = 390,000); Potency, µM (titrated, usually from 114 µM), without a hit: at the highest dose activity change, negative = inhibition, most hits filed as inhibitors; further: on the % scale 0 is the no-effect control and ±100 the full control effect; nearly all actives have a fitted effect of over 50% in size
# L3MBTL1 inh = qHTS Assay for the Inhibitors of L3MBTL1 | Lethal(3)malignant brain tumor-like protein 1 (Homo sapiens), Q9Y468 | AlphaScreen L3MBTL1–H3K9me1 peptide binding | Potency, µM (top dose mostly 57.1 µM), for inactives: at the top dose activity, negative = inhibition, usual class: inhibitors | actives 0.66% (n = 230,000) | AID 485360, 2010; further: on the % scale 0 is the no-effect control and ±100 the full control effect; nearly all actives have a fitted effect of over 60% in size
#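 Displacement of a biotinylated histone H3(1-15) peptide monomethylated at Lys9 (75 nM) from L3MBTL1 (50 nM) was measured by AlphaScreen after a 30 min room-temperature compound incubation; cefsulodin titration served as intraplate control.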
# PLK1 PBD inh = qHTS for Inhibitors of PLK1-PDB (polo-like kinase 1 - polo-box domain): Primary Screen. Serine/threonine-protein kinase PLK1 (Homo sapiens), P53350. Plk1 PBD binding of FITC phosphopeptide, fluorescence polarization. Potency, µM, for inactives: max response, negative = inhibition, usual class: inhibitors. actives 2.8% (n = 360,000); further: series mostly up to about 57 µM; on the % scale 0 is the no-effect control and ±100 the full control effect; nearly all actives have a fitted effect of over 65% in size
# HP1b chromo inh = HTS for Inhibitors of HP1-beta Chromodomain Interactions with Methylated Histone Tails | AlphaScreen HP1-beta / biotin-H3K9me3 peptide binding | Potency, µM (titrated, usually from 114 µM), without a hit: at the top dose activity change, negative = inhibition, most hits filed as inhibitors | Chromobox protein homolog 1 (Homo sapiens), P83916 | AID 540317, 2011 | actives 0.56% (n = 390,000); further: nearly all actives have a fitted effect of over 70% in size
# Target sequence (P83916 whole entry, looked up): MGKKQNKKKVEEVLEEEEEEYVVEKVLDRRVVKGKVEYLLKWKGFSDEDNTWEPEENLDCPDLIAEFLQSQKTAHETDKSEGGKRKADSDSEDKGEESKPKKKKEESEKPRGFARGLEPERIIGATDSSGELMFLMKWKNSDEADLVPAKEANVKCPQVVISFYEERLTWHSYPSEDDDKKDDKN
#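 AlphaScreen: HP1-beta (50 nM) preformed 30 min with biotin-H3(1-18)K9me3 peptide (50 nM) in PBS pH 7.4, 0.01% Tween-20. Compound added for 30 min at RT, then streptavidin donor/nickel chelate acceptor beads (10 ug/mL) for 30 min.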
# Active calls of the source: *; ? = inconclusive; / = not tested or not shown; [ ] = another dose, or the depositor's remark. The call rests on the fitted dose curve; in most records, active means well fitted curve in the direction sought with a large enough effect; inconclusive means small, poorly fitted or top-dose-only effect, or another doubt; inactive means no such curve, though single readings can be large; an effect the other way counts as inactive or inconclusive. Potency means the concentration at half of the fitted maximal effect.
SMILES,BAZ2B inh,VDR inhibitor,JMJD2A Tudor,L3MBTL1 inh,PLK1 PBD inh,HP1b chromo inh
Cc1ccc2c(c1)C(=O)OC(C(=O)Nc1ccc(C(=O)O)cc1)C2 (centres undefined),-6%,1%,-1%,/,/,24%
S=C(NCC1CCCO1)Nc1ccc(Nc2ccccc2)cc1 (centres undefined),?,-3%,?,-12%,?,?
CC(C)(C)OC(=O)N1CCC[C@H]1C(=O)N1CCC[C@H]1C(=O)NCc1ccc(F)cc1F,/,/,/,/,4%,/
CN(C)/C=N/c1nc2ncc(-c3ccc(Cl)cc3)c(/N=C/N(C)C)n2n1,-3%,-8%,-11%[11.4 µM],2%,27µM*,3%
CC1=C(c2ccc(Cl)cc2)S(=O)(=O)N=C1N1CCC(C(=O)NCc2ccccc2F)CC1,-8%,0%,-17%,/,/,4%
C#CCOCCOCCOCCNc1nc(N2CCN(C(=O)[C@H](CCC(=O)O)n3cc(C(N)[C@H](C)CC)nn3)CC2)nc(N2CCN(C(=O)[C@H](CCC(=O)O)n3cc(C(N)[C@H](C)CC)nn3)CC2)n1 (some centres undefined),79µM*,7%,?,-2%,-4%,-16%
CC(C)Cn1c(=S)[nH]c2cc(Cl)ccc21,-32%,-17%,-14%,-8%,24µM*,?
CNC(=O)c1nc(C)n(-c2ccc(Cl)cc2Cl)n1,-5%,?,10µM*,-7%,3.8µM*,-11%
CCc1ccc(Nc2n[n+](-c3ccccc3)c(-c3cc(OC)c(OC)cc3Br)s2)cc1,32µM*,-6%,79µM*,-3%,-15%,-6%
COc1ccc(C(=O)CSC(=S)N2CCCCC2)cc1,/,/,/,/,0%,/
O=c1c(C=Nc2cccc(C(F)(F)F)c2)c[nH]n1-c1cccc(Cl)n1,?,-3%,40µM*,5%,-5%,-5%
O=C(NNS(=O)(=O)c1ccccc1)c1ccncc1,11%,9%,10µM*,0%,-3%,8%
Cc1cccc(-c2nnc(SCc3cc(=O)c4cccc(Cl)c4[nH]3)n2C)c1,-2%,5%,-8%,/,/,28%[57 µM]
Cc1ccc(S(=O)(=O)N2CCN(C(=O)c3ccc(-n4cncn4)c([N+](=O)[O-])c3)CC2)c(C)c1,/,/,/,/,-4%,/
Cc1c(Cc2ccccc2)sc(NC(=O)/C=C/c2cccc3ccccc23)c1C(N)=O,-11%,?,40µM*,8%,7.5µM*,-3%
CC1CCCCN1CC(=O)Nc1ccccc1Sc1ccccc1 (centres undefined),30%,-20%,51%,24%,4%,100%
CCC(Sc1nc2nccnc2c(=O)n1Cc1ccc(OC)cc1)C(=O)NC1CCCCC1 (centres undefined),-11%,14%,6%,/,/,35%
COc1ccc(NC(=O)c2ccc(-c3nc(COc4ccccc4)c(C)o3)cc2)cc1,-14%,15%,-8%,/,/,25%
COc1ccc(Cn2c(O)c(C=Nc3ccccc3C(=O)O)c3ccccc3c2=O)cc1,79µM*,-10%,-34%,-23%,?,-11%
O=C(c1ccncc1)N1CCC2(CC1)CCN(C(c1ccccc1)c1ccccc1)CC2,/,0%,/,/,/,/
O=C(NCc1ccccn1)C(=O)C1C(=O)Nc2ccccc21 (centres undefined),79µM*,-24%,-4%,/,-5%,32%
COC(=O)CCC(=O)Nc1ccc(N=Nc2ccccc2)cc1,40µM*,-4%,?,-13%,-28%,6%
Cc1cccc(C(C)C)c1NC(=O)C1CCCN1S(=O)(=O)c1cccc2nsnc12 (centres undefined),-13%,-2%,-16%,/,/,26%
CC(=O)Nc1ccc(-n2cc(-c3ccccc3)[nH]c2=S)cc1,?,-11%,0.89µM*,-6%,-16%,?
O=C(NCC1CCCO1)C1CCN(CC2CCCCC2)CC1 (centres undefined),?,10%,35µM*,/,-4%,-18%
SMILES,BAZ2B inh,VDR inhibitor,JMJD2A Tudor,L3MBTL1 inh,PLK1 PBD inh,HP1b chromo inh
CCOC(=O)[C@H]1[C@H]2COc3ccc(Br)cc3[C@@H]2N2C(=O)CN(Cc3ccc(Cl)cc3)C(=O)[C@@]12C,/,-3%,-21%,-3%,8%,26%
CCCCN(C)C(=O)c1nc2ccccn2c1CN1CCC[C@H]1CO,-5%,-6%,-6%,0%,1%,30%
O=C(Cn1cc(S(=O)(=O)Cc2ccc(F)cc2)c2ccccc21)NCc1ccccc1,-1%,10%,-26%,/,/,8%
CC(=O)N(c1ccc2oc(=O)sc2c1)S(=O)(=O)c1ccccc1,?,-27%,-2%[11.4 µM],0%,30µM*,5%
C/C(=C(/CCO)SS/C(CCO)=C(\C)N(C=O)Cc1cnc(C)nc1N)N(C=O)Cc1cnc(C)nc1N,/,32µM*,/,/,/,/
C#CCCCCCCCCCCCC(O)CC(O)CO (centres undefined),/,-12%,/,/,/,/
CCOc1ccc(N=C2C(=O)Nc3ccc(C)c(Br)c32)cc1,35µM*,?,?,/,2%,?
CN1CCN(Cc2nc3ccccc3c(=O)n2Cc2nc(-c3ccc4ccccc4c3)cs2)CC1,?,-3%,?,-10%,?,?
Cc1cc(Cl)ccc1OC(C)C(=O)Nc1ccc(S(=O)(=O)Nc2cnc3ccccc3n2)cc1 (centres undefined),-9%[57.1 µM],-63%,-18%[11.4 µM],-3%,21µM*,-20%
O=C(NCCCn1ccnc1)C(=O)NCC1OCCN1S(=O)(=O)c1ccc(F)cc1 (centres undefined),6.3µM*,5%,56µM*,?,-7%,28%
O=[N+]([O-])c1cc(CN2CCCC2)c2cccnc2c1O,5µM*,14%,13µM*,4µM*,-22%,?
COc1ccccc1CCNC(=O)c1ccc2c(c1)c(C)c(C)n2C,?,14%,?,/,/,?
CCOc1ccc(NC(=O)Cn2c(=O)cc(C)c3c(C)nn(-c4cccc(Cl)c4C)c32)cc1,2%,7%,-33%,/,/,59%
CCOc1ccc2c(c1)nc(SCC(=O)c1ccc(Br)s1)n2C,-39%,89µM*,40µM*,-4%,30µM*,-21%
CCNC(=S)NS(=O)(=O)c1ccccc1,?,4%,40µM*,-4%,?,-31%
O=C(N[C@H]1CC[C@H](CCNC(=O)C2CC2)O[C@@H]1CO)c1ccccn1,/,/,/,/,-4%,/
CC(C)(C)C(=O)[C@@H]1[C@@H]2C(=O)N(C3CCCCC3)C(=O)[C@@H]2[C@H]2c3ccccc3C=CN12,-15%,27%,?,/,27µM*,46%
CCn1nc(C)c2c(-c3ccccc3)cc(=O)n(C(C)C(=O)NCc3ccccc3OC)c21 (centres undefined),-12%,3%,-23%,/,/,15%
COC(=O)[C@]1(C)CCC[C@@]2(C)C3CC[C@@]4(C)C[C@]3(CCC21)CC(=O)N4 (some centres undefined),5%,-18%,-20%,-2%,-8%,15%
O=C(O)c1ccc2c(ccc3nn(-c4ccc(/C=C/c5ccc(-n6nc7ccc8cc(C(=O)O)ccc8c7n6)cc5[S+](=O)([O-])[O-])c([S+](=O)([O-])[O-])c4)nc32)c1,/,-20%,18µM*,/,/,?
Cc1nc(NC(=O)CN2CCOCC2)sc1C(=O)N(C)C,-20%,2%,16µM*,4%,-1%,18%

# Screening data (PubChem BioAssay)
